In PubChem BioAssay (NCATS) one finds Potency data, which are given here for 8 molecules.

Records with an inconclusive call do not appear. Calls of active or inactive are those of the source. The call rests on the fitted dose curve; in most records, active means well fitted inhibition curve with a large enough effect; inconclusive means small, poorly fitted or top-dose-only effect; inactive means flat fitted curve, though single readings scatter.

Holding throughout (assay): qHTS profiling for inhibitors of Plasmodium falciparum proliferation (AID 504749); further: nearly all actives have a fitted effect of over 60% in size
What all share (conditions): P. falciparum in erythrocytes, SYBR Green DNA, 72 h; series mostly up to 28.7 µM
On the technique in general: qHTS replaces the single test concentration by a dilution series.

One assay concerns 7G8. In short, it runs like this: (§1)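 Quantitative HTS: compounds pinned into medium, infected erythrocytes added (0.3% parasitemia, 2.5% hematocrit), 72 h culture at 37 C under 5% CO2. Saponin/Triton lysis with SYBR Green I, overnight RT, then fluorescence read.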
A further assay concerns ATS95. In a few lines:
as §1

The next assay concerns CP201. In short, it runs like this: as §1
Another assay concerns CP250. In short, it runs like this: as §1
Another assay concerns CP256. In short, it runs like this:
as §1

The test system of the next assay is CP262. In a few lines: as §1
Another assay has as its system CP265. In a few lines:
as §1

Another assay concerns CP269. In a few lines: as §1
In a further assay the test system is CP315. In a few lines:
as §1

The test system of a further assay is CP325. In a few lines: as §1
A further assay has as its system CP329. In a few lines:
as §1

A further assay relates to DIV30. In short, it runs like this:
as §1

The next assay relates to ECU. In short, it runs like this: as §1
In the next assay the test system is N140. In a few lines:
as §1

In another assay the test system is PAD. In a few lines:
as §1

Another assay has as its system PC15. In a few lines: as §1
In a further assay the test system is SC27B. In a few lines: as §1
The test system of the next assay is TAB113. In a few lines: as §1
The test system of a further assay is TAB165. In short, it runs like this: as §1
For a further assay, the system named is CP203. In short, it runs like this: as §1
Potency means the concentration at half of the fitted maximal effect.

As for `CO/N=C(/C(=O)N[C@@H]1C(=O)N2C(C(=O)O)=C(CSc3nnnn3C)CS[C@H]12)c1csc(N)n1`, the Potency entry with 7G8, in the assay on ATS95, in the assay on CP201, in the assay on CP250, with CP256 and with CP262 was “inactive” in each case. The Potency entry in the assay with CP265, in the assay on CP269, with CP315, with CP325, in the assay on CP329 and in the assay on DIV30 was “inactive” throughout. Also, the Potency result with ECU, with N140, in the assay on PAD, in the assay with PC15, with SC27B and in the assay with TAB113 was “inactive” throughout. Further, the Potency result with TAB165 is “inactive”.
With `CC(CN1CC(=O)NC(=O)C1)N1CC(=O)NC(=O)C1` (stereo not given), the Potency result in the assay on 7G8, with ATS95, in the assay on CP201, in the assay on CP203, with CP250 and in the assay with CP256 was “inactive” in each case. The Potency result with CP262, in the assay on CP265, in the assay on CP269, in the assay with CP315, with CP325 and with CP329 was “inactive” each time. Also, the Potency result with DIV30, in the assay with ECU, in the assay on N140, in the assay with PAD, with PC15 and in the assay with SC27B was “inactive” throughout. Further, the Potency entry with TAB113 and in the assay on TAB165 was “inactive” throughout.
With `CC[C@@]1(O)CC2CN(CCc3c([nH]c4ccccc34)[C@](C(=O)OC)(c3cc4c(cc3OC)N(C)C3[C@@](O)(C(=O)OC)C(OC(C)=O)[C@]5(CC)C=CCN6CC[C@@]43C65)C2)C1` (stereo not given in full), the Potency in the assay with 7G8 was 2.82 µM (active); in the assay on ATS95 it was 3.55 µM (active); in the assay with CP203, 3.01 µM (active); with CP250 it was 3.55 µM (active); with CP256, 3.16 µM (active); with CP262, 1.69 µM (active). Moreover, the Potency with CP265 was 2.24 µM (active); in the assay with CP269 it was 3.01 µM (active); in the assay with CP315, 3.38 µM (active); in the assay with CP329, 3.01 µM (active); with DIV30, 1.69 µM (active); in the assay on ECU, 2.51 µM (active). Also, the Potency in the assay with N140 is 3.55 µM (active); in the assay with PAD, 2.24 µM (active); in the assay on SC27B it was 2.82 µM (active); in the assay with TAB113, 3.98 µM (active); in the assay with TAB165 it was 3.55 µM (active).
As to `C=C(CC[C@@H](C)[C@H]1CCC2[C@]1(C)CC[C@]13C[C@@]14CCC(OC(=O)/C=C/c1ccc(O)c(OC)c1)C(C)(C)[C@@H]4CC[C@@]23C)C(C)C` (stereo not given in full), the Potency result in the assay with ATS95, in the assay with CP201, in the assay with CP203, in the assay on CP250, in the assay on CP256 and in the assay on CP262 was “inactive” each time. Moreover, the Potency entry in the assay on CP265, with CP269, in the assay with CP315, in the assay on CP325, with CP329 and with DIV30 was “inactive” each time. Moreover, the Potency entry in the assay with ECU, in the assay on N140, with PAD, in the assay with PC15, in the assay with SC27B and with TAB113 was “inactive” each time. The Potency entry with TAB165 was “inactive”.
Take `C[C@]12C=CC(=O)N[C@@H]1CC[C@@H]1C2CC[C@]2(C)C(C(=O)Nc3cc(C(F)(F)F)ccc3C(F)(F)F)CC[C@@H]12` (stereo not given in full): the Potency with 7G8 is 2 µM (active). In addition, the Potency result with CP201, with CP203, with CP250, in the assay with CP256, in the assay on CP262 and in the assay on CP265 was “inactive” each time. Further, the Potency entry in the assay on CP269, in the assay on CP325, in the assay on CP329, with DIV30, in the assay with ECU and with N140 was “inactive” throughout. Further, the Potency entry with PAD, with PC15, with SC27B and with TAB113 was “inactive” in each case.
As to `Nc1nc(/C(=C/CC(=O)O)C(=O)NC2C(=O)N3C(C(=O)O)=CCSC23)cs1` (stereo not given), the Potency result with 7G8, in the assay on ATS95, in the assay on CP201, with CP250, in the assay on CP256 and in the assay on CP262 was “inactive” throughout. For the same molecule, the Potency entry in the assay with CP265, in the assay with CP269, with CP315, with CP325, in the assay with CP329 and with DIV30 was “inactive” each time. In addition, the Potency entry in the assay on ECU, in the assay on N140, with PAD, in the assay on PC15, with SC27B and in the assay on TAB113 was “inactive” throughout. Further, the Potency entry with TAB165 was “inactive”.
For the molecule `CCCCCOC(=O)Nc1nc(=O)n(C2O[C@H](C)[C@@H](O)[C@@H]2O)cc1F` (stereo not given in full), the Potency entry in the assay with 7G8, in the assay on ATS95, in the assay on CP201, in the assay with CP203, in the assay with CP250 and in the assay on CP262 was “inactive” in each case. For the same molecule, the Potency entry with CP265, with CP269, in the assay with CP315, with CP325, in the assay on CP329 and in the assay with DIV30 was “inactive” in each case. In addition, the Potency result with ECU, with N140, with PAD, in the assay with PC15, in the assay on SC27B and in the assay with TAB113 was “inactive” each time. Moreover, the Potency entry in the assay with TAB165 was “inactive”.
`N#C/C(=C1/SCC(c2ccccc2Cl)S1)n1ccnc1` (stereo not given): the Potency in the assay on 7G8 was 10 µM (active); in the assay with TAB165, 12.6 µM (active). Also, the Potency result in the assay with CP201, in the assay with CP203, in the assay with CP250, in the assay on CP256, in the assay with CP262 and in the assay with CP265 was “inactive” throughout. In addition, the Potency result in the assay with CP269, with CP315, with CP325, with CP329, with DIV30 and in the assay with PC15 was “inactive” each time. In addition, the Potency entry in the assay on TAB113 was “inactive”.
